# Source: PubChem
# Most compounds without a hit are left out; they make up all but 3.4% or so of the library.
# TEAD-YAP block: TEAD-YAP interaction inhibition | HEK-TIYL cells, TEAD-Gal4/YAP UAS-luciferase luminescence | inhibition, % at 9.12 µM | hit rate 1.4% among 640,000; in the data active means inhibition above about 32%;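 further: 0% = median of test compound wells and 100% = reference inhibitor wells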
# FBW7 activator: human FBW7 E3 ligase activation, primary screen | Q969H0 | AlphaScreen FBW7–phospho-cyclin E peptide binding, activator screen | normalized activity (activation), % at 26.1 µM | hit rate 0.13% among 650,000 | AID 1259310; in the data active means normalized activity above about 1.9%;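 further: purified mutant Fbw7 with reduced substrate affinity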
# GPR151 activ: activates the human receptor GPR151. Q8TDV0. PathHunter beta-arrestin GPR151 cells, luminescence. hit rate 1% among 650,000. activation, % at 11.2 µM; in the data active means activation above about 4.9%;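 further: 0% = median of compound wells and 100% = cells with positive control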
# MITF primary: blocks human microphthalmia-associated transcription factor. inhibition, % at 2.6 µM. O75030. hit rate 0.91% among 650,000. AlphaScreen MITF homodimerization, bead proximity signal; in the data active means inhibition above about 50%;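 further: 0% = vehicle wells with protein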
# GPR151 confirm: confirmation of human GPR151 activators. GPR151 PathHunter beta-arrestin cells, luminescence, 90 min; % of EA-reagent control over plate median. 6,700 tested, under 10 active. shares compounds with GPR151 activ. activation, % at 11.2 µM. AID 1508609;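 active means mean percent activation across replicates above the confirmation screen cutoff of 4.91%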
# GPR119 ag: GPR119 activation, counter-screen for GPR151 activators; GPR119 PathHunter beta-arrestin cells, luminescence, 90 min; 0 = compound-well median, 100 = enzyme-acceptor control; shares compounds with GPR151 activ; activation, % at 11.2 µM; hit rate 0.3% among 6,700;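 active means mean percent activation in the counterscreen above 29.09%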;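 further: counterscreen on off-target GPR119 to flag nonselective hits from the GPR151 activator screen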
# Target sequence (Q8TDV5 whole entry, looked up): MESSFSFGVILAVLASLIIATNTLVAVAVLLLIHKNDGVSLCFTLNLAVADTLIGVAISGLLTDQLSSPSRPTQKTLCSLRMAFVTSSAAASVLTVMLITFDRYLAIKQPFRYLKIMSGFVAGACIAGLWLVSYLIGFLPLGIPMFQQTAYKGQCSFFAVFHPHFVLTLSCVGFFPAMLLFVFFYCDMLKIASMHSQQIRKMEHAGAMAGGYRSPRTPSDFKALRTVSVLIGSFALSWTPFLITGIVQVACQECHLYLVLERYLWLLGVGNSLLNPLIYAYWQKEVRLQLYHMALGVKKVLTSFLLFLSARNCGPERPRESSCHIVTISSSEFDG
# * = called active by the depositor; · = no result given; ! = not confirmed by another sample.
SMILES,TEAD-YAP block,FBW7 activator,GPR151 activ,MITF primary,GPR151 confirm,GPR119 ag
Cc1ccc(Cn2ccnc2SCC(=O)Nc2ccccc2F)cc1,5.0,-0.1,8.6*,-1.5,-0.4,-9.0
COC(=O)c1ccc(NC(=O)Cn2nc3n(C)c4ccccc4n3c(=O)c2=O)cc1,-12.3,-0.1,8.8*,3.0,0.9,1.9
COC(=O)C1=C(C(=O)OC)[C@@H]2N(Cc3ccccc3)c3ccccc3[C@@]23C[C@@H](CO)N(C(=O)NC2CCCCC2)C3=N1,·,-0.1,3.4,-2.2,·,·
CSc1nsc(SC)c1NC(=O)OCC1CCCO1 (stereo not given),3.3,0.0,6.6*,2.2,-0.3,-2.4
Cc1ccc(NC(=O)C2CCCN2Sc2ccccc2[N+](=O)[O-])c(C)c1 (stereo not given),4.8,0.0,6.0*,13.8,0.7,9.5
COc1nc(-c2ccccc2Cl)nc2ccccc12,0.6,0.1,5.2*,5.4,1.1,-5.1
Cc1cnc(NCCCN2CCCC2=O)nc1NCCCN1CCCC1=O,3.6,-0.1,6.8*,10.4,0.2,-1.8
CC1=C(C(=O)OCc2ccccc2)C(c2ccccc2I)NC(=O)N1 (stereo not given),-0.9,0.0,-1.1,5.2,·,·
O=C(/C=C/c1ccc([N+](=O)[O-])cc1)N1CCCc2ccccc21,-7.3,0.2,0.6,27.9,·,·
CCN(CC)C(=O)c1sc(NC(=S)NCc2ccco2)c(C(=O)OC)c1C,10.0,-0.2,11.3*,4.0,-0.1,2.7
CCOC(=O)N1CCN(C2c3ccccc3CC2NS(=O)(=O)c2ccccc2)CC1 (stereo not given),2.7,0.1,0.2,8.0,·,·
O=C(c1coc(=O)c2ccccc12)N1CCN(c2ccccc2F)CC1,7.9,0.1,0.6,-3.2,·,·
O=C(Nc1cc(Cl)ccc1O)C1CC(c2ccccc2O)=NO1 (stereo not given),1.9,0.0,0.4,-4.4,·,·
CCOc1ccc(C(=O)NCC2CCCN2S(=O)(=O)c2ccccc2)cc1 (stereo not given),-7.8,0.0,5.6*,4.1,-0.5,-14.2
Cc1nn(CC(=O)OCC(=O)NC(=O)c2ccc(OC(F)F)cc2)c(C)c1[N+](=O)[O-],0.3,0.0,6.6*,-11.3,0.8,4.9
CCOC(=O)c1[nH]c(C)c(C(=O)Nc2c(C)n(C)n(-c3ccccc3)c2=O)c1C,1.2,-0.1,6.5*,10.4,-0.8,-3.3
CC(=O)c1cccc(NC(=O)c2cnn3c(C(F)(F)F)cc(-c4ccco4)nc23)c1,3.9,-0.1,5.1*,-8.9,0.5,1.3
CCOC(=O)C1(CCCc2ccccc2)CCN(C(=O)CCn2cnnn2)CC1,1.2,0.1,0.7,7.2,·,·
O=C(Nc1ccc(Cl)cn1)c1ccc(F)cc1,-46.1,0.0,-5.6,11.0,·,·
O=C(O)CCC(=O)Nc1ccc(-c2nc3cc4ccccc4cc3[nH]2)cc1,-33.2,-0.1,-0.4,-2.1,·,·
Cc1cccc(Nc2ccc(NCCNC(=O)c3ccc(F)cc3)nn2)n1,15.4,0.3,1.1,8.1,·,·
COC(=O)c1sccc1NC(=O)c1cccc2c1SCCC2=O,9.7,-0.1,-0.8,6.1,·,·
CC(=O)Nc1ccccc1C(=O)OCC(=O)c1ccc(Br)cc1,-6.7,0.1,-0.7,-10.8,·,·
CC(C)[C@H]1NC(=O)[C@H]2CN(C(=O)OCc3ccccc3)CCN2C1=O,-9.6,-0.2,-1.8,-3.0,·,·
CSC1=NSC2=NC(=O)/C(=C\c3ccc([N+](=O)[O-])cc3)C(=N)N12,-42.6,-0.3,10.5*,4.7,1.8,1.1
SMILES,TEAD-YAP block,FBW7 activator,GPR151 activ,MITF primary,GPR151 confirm,GPR119 ag
CCCOP(=O)(OCCC)C1(Nc2ccc(Cl)c(Cl)c2)CCCCC1,3.0,-0.2,0.1,-2.1,·,·
CSc1ccc2nc(N3CCN(C(=O)CN(C)S(C)(=O)=O)CC3)sc2c1,-23.6,0.0,0.4,-1.5,·,·
CC(=O)N1CCOc2cc(S(=O)(=O)N3CCN(C)CC3)c(Cl)cc21,-3.1,0.0,5.1*,8.6,0.8,5.7
CCOC(=O)[C@H](CCc1ccccc1)N[C@@H](C)C(=O)N1[C@H](C(=O)O)C[C@@H]2CCC[C@@H]21,6.6,-0.1,7.0*!,-2.6,1.6,11.5
O=C1CCC(c2sc(Cl)c(Cl)c2Cl)=NN1c1ccccc1,-4.0,0.0,11.6*,4.0,0.3,-5.1
CSc1cccc(NC(=O)C2C3C=CC4(O3)C2C(=O)N(C(C)C)C4C(=O)NC2CCCC(C)C2C)c1 (stereo not given),3.7,0.0,5.8*,7.9,0.6,-0.9
CCCc1cc(=O)n2[nH]c(NCc3ccc(OCC)cc3)nc2n1,2.4,0.3,0.5,12.9,·,·
N#CCCN(Cc1cccnc1)C(=S)NC(=O)c1cccs1,15.1,0.5,5.6*,6.0,-1.5,-3.4
Cc1ccc(S(=O)(=O)/N=c2\sc(C3=c4ccccc4=NC3=O)c(O)n2C)cc1,13.1,0.0,6.8*,5.2,0.3,-0.6
CN(CC(=O)N1CCc2ccccc21)S(=O)(=O)c1ccc2c(c1)n(C)c(=O)c(=O)n2C,6.1,-0.1,-0.8,-7.3,·,·
CC(Cl)C(=O)N(Cc1ccccc1)Cc1ccccc1 (stereo not given),8.0,0.0,5.1*,-17.7,-0.2,8.0
COc1nc(NCCCN2CCCC2=O)nc(-c2ccc(C(N)=O)cc2)n1,-7.4,0.5,8.5*,24.8,0.0,-3.2
N#CC1=C2SCN(Cc3ccccc3)CN2C(=O)CC1c1ccc(F)cc1 (stereo not given),-3.0,-0.3,0.1,-0.3,·,·
COc1ccccc1/C=N/NC(=O)NC12CC3CC(CC(C3)C1)C2,9.2,-0.1,-1.0,9.6,·,·
COc1ccc(S(=O)(=O)NCC2CCCN(CCCC3CCCC3)C2)cc1 (stereo not given),3.9,0.1,5.8*,-13.3,-0.1,3.1
COc1cc(Nc2nc(NCCO)c3[nH]cnc3n2)cc(OC)c1OC,-9.8,0.2,3.0,20.5,·,·
CCC(C)c1ccccc1NC(=S)NC(C)=O (stereo not given),10.8,0.3,31.1*,6.2,0.5,7.6
O=C(O)c1cccc(NCc2cccc3ccccc23)c1,-18.7,-0.1,11.1*,9.8,0.2,3.5
CN(C1CCCCC1)S(=O)(=O)c1ccc2[nH]cc(C(=O)N3CC=C(c4ccccc4)CC3)c(=O)c2c1,-2.8,0.5,1.6,10.2,·,·
COc1cc(/C=C2\N=C(c3cc(OC)c(OC)c(OC)c3)OC2=O)cc(Br)c1OC(C)=O,7.0,0.3,5.5*,11.0,-0.3,12.4
O=C(O)C1C(C(=O)Nc2ccccc2)C2C=CC1C21CC1 (stereo not given),3.0,0.2,7.5*,6.1,1.1,16.3
CCOc1cc(C)c(S(=O)(=O)N2CCCC2)cc1C,-4.7,0.2,6.7*,-32.4,-0.3,-3.1
Cc1cccc(-c2n[nH]c(=S)n2CC(=O)O)c1,2.9,0.1,7.2*,7.3,0.3,3.2
CCN(CC)c1nc(NCCCN2CCCC2=O)nc(NC2CC2)n1,-7.0,0.2,5.1*,-1.0,-0.3,-3.6
